Test results: PubChem BioAssay AID540326 (Broad Institute, 2011)
This is one part of the list. Active and inactive are the calls of the source.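 The calls were made as follows: active = quenching, a falling signal, with AC50 below a set limit tied to the top valid dose (actives reach about 32 µM in these data); inconclusive = no clear call, values can overlap the other calls; inactive = rising signal, and the rest.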

Test: compounds quenching DiI signal without cells – biochemical, cherry-pick samples, plate reader fluorescence, artefact control for SR-BI HDL uptake inhibitor project, dose response (AID 540326)
Conditions: cell-free DiI-HDL fluorescence quenching, 30 min; series mostly up to 35 µM

AC50, active:
C=CCCC(=O)Nc1nc(C)c(-c2csc(Nc3ccc(Cl)cc3)n2)s1 2190 nM, CCCCC(=O)Nc1nc(C)c(-c2csc(Nc3ccc(Cl)cc3)n2)s1 1930 nM, O=C(Nc1ccc(-c2csc(Nc3cccc(C(F)(F)F)c3)n2)cc1)c1cccc(C(F)(F)F)c1 435 nM

AC50, inactive:
CCCOC1CCCN(C(=O)c2cc(COc3cncc(Cl)c3)on2)C1 (centres undefined), CCOc1ccc(NC(=O)CN2CCN(CC(=O)Nc3ccc(OC)cc3)CC2)cc1, COc1cccc(N(CC(=O)NC2CCCC2)C(=O)Cn2nnc(-c3ccc(C)cc3)n2)c1, CCCC(=O)Nc1ccc(Cl)c(NC(=O)c2ccc(Br)o2)c1, Cc1cccc(N2CCN(C(=O)CN(C)S(=O)(=O)c3ccc4c(c3)CCC(=O)N4)CC2)c1C, CC(C)OCCCNC(=O)c1ccc(C2SCC(=O)N2Cc2ccco2)cc1 (centres undefined), CCOC(=O)c1[nH]c2c(c1-c1ccccc1)C(=O)CC(c1ccc(Cl)cc1)C2 (centres undefined), CCCOC(=O)c1[nH]c2c(c1C)C(=O)CC(c1cc(OC)c(OC)c(OC)c1)C2 (centres undefined), O=C(Nc1cccc(NC(=O)N2CCN(c3ccccc3)CC2)c1)N1CCN(c2ccccc2)CC1, O=c1cc(N2CCCCC2)c(-c2ccccc2)nn1Cc1cccc(F)c1, CCCC(=O)N1c2ccc(-c3csc(N)n3)cc2CC1C (centres undefined), O=C(NC1CC2CCCC(C1)N2C(=O)N1CCCCC1)C1CCCCC1 (centres undefined), CCOc1ccc(OCCSc2nc3ccccc3n2CC(=O)O)cc1, O=C(Nc1cccc(NC(=O)c2ccccc2[N+](=O)[O-])c1)c1ccccc1Cl, Cc1cc(NC(=O)Nc2ccccc2)n(-c2ccccc2)n1, COC(=O)C1=CN(c2ccc(F)c(F)c2)C=C(C(=O)OC)C1c1ccc([N+](=O)[O-])cc1
